The full list was thinned out, with hits kept by preference.
Cruzain inh Det = qHTS Assay for Promiscuous and Specific Inhibitors of Cruzain (with detergent) | purified cruzain, Z-FR-AMC fluorescence, 0.01% Triton | AID 1478, 2009 | Potency, µM, inactives show max response, negative = inhibition, hits mostly inhibitors | Cruzipain (Trypanosoma cruzi), P25779 | 0.43% of 200,000 active;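 also: plate controls were neutral wells for no effect and buffer without enzyme for full effect; nearly all actives have a fitted effect of over 40% in size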
Target sequence (P25779 123-467 limits assumed): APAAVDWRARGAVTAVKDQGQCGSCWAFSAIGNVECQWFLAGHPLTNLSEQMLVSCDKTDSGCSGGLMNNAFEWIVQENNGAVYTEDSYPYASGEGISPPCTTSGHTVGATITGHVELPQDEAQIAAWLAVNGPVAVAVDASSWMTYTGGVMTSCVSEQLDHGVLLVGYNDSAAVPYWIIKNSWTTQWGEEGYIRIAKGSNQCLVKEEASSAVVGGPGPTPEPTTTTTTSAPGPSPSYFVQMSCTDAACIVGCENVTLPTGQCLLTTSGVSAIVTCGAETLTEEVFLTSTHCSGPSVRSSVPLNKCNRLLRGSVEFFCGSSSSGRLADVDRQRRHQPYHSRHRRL
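Z-FR-AMC hydrolysis (2 uM substrate) by cruzain (1.5 nM) monitored kinetically at ex 360/em 450 nm after 15 min room-temperature compound exposure; 0.01% Triton X-100, pH 5.5, 5 mM DTT.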
Cruzain noTriton = qHTS Assay for Promiscuous and Specific Inhibitors of Cruzain (without detergent); AID 1476, 2009; 2.3% of 200,000 active; Cruzipain (Trypanosoma cruzi), P25779; Potency, µM, for the others: max response, negative = inhibition, most hits filed as inhibitors; purified cruzain, Z-FR-AMC fluorescence, no detergent;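 also: plate controls were enzyme without inhibitor for no effect and buffer without enzyme for full effect; nearly all actives have a fitted effect of over 40% in size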
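Purified cruzain at 1.5 nM, pre-incubated 15 min with compound at room temperature in 100 mM sodium acetate pH 5.5, 5 mM DTT, 0.00005% Triton X-100. Reaction started with 2 uM Z-FR-AMC; AMC fluorescence increase over 60 s gives rate.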
NS1 function inh = qHTS Assay for Inhibitors of Influenza NS1 Protein Function. Potency, µM (doses to about 46.1 µM), for the others: top-dose activity, positive = more growth. 0.4% of 270,000 active; calls by dose curve; also: actives are rising curves; nearly all actives have a fitted effect of over 50% in size
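Growth recovery, yeast-based: influenza A NS1 expressed in S. cerevisiae causes slow growth, and suppressors are detected by OD600. The parent strain without NS1 is used as positive control.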
The depositor's hits bear a star. Unless noted, calls follow the shape of the dose curve; as a rule, active = well fitted curve in the direction sought with a large enough effect; inconclusive = small, poorly fitted or top-dose-only effect, or another doubt; inactive = no such curve, though single readings can be large; an effect the other way counts as inactive or inconclusive. Potency is read from the fitted curve at half-maximal effect.

CC(C)Sc1ncc(Cl)c(C(=O)Nc2nc3ccc(S(C)(=O)=O)cc3s2)n1 was read as Cruzain inh Det 3% and Cruzain noTriton 5%.
O=C(Nc1ccc(F)c(Cl)c1)C1CCCN1S(=O)(=O)c1ccc(F)cc1 (stereo not given) was read as Cruzain inh Det -4% and Cruzain noTriton -18%.
CCn1c(SCC(=O)NCc2ccco2)nc2ccccc2c1=O was read as NS1 function inh 0%.
For CC(C)c1ccc2nc(NC(=O)C3CC3)sc2c1 the results were NS1 function inh -100%.
For O=C(Nc1cccc(Cl)c1Cl)C1CC(=O)N(c2ccc(Br)cc2)C1 (stereo not given) the results were Cruzain inh Det -1%, Cruzain noTriton 25µM* and NS1 function inh 8%.
For Cc1ccc(SCc2nc(N)nc(Nc3ccccc3C)n2)cc1C the results were Cruzain inh Det -3%, Cruzain noTriton -2% and NS1 function inh -12%.
Screening COc1ccc2cc(S(=O)(=O)c3ccccc3F)c(=O)oc2c1 returned Cruzain inh Det inconclusive and Cruzain noTriton 5%.
For Cn1c(=O)[nH]c(=O)c2c1nc(N1CCN(c3cccc(Cl)c3)CC1)n2CCCc1ccccc1 the results were Cruzain inh Det 0%, Cruzain noTriton 13µM* and NS1 function inh -2%.
CCCCN(CCCC)CCCNC(=O)c1cc(-c2ccc(Cl)s2)nc2ccccc12 was read as Cruzain inh Det -1% and Cruzain noTriton 23%.
`COc1ccccc1NS(=O)(=O)c1cc(NC(=O)c2cccs2)ccc1N1CCCC1` gave Cruzain inh Det -9%, Cruzain noTriton inconclusive and NS1 function inh 29%.
`CC(C)c1ccc2oc(-c3ccc(NC(=O)c4ncn[nH]4)cc3)nc2c1` gave Cruzain inh Det -8%, Cruzain noTriton 13µM* and NS1 function inh 5%.
Screening O=C1C(=O)N(C2CCN(C(=O)c3ccccc3F)CC2)CCN1Cc1ccc(F)cc1 returned Cruzain inh Det 2% and Cruzain noTriton -11%.
Screening COc1ccc(C)cc1NC(=O)NCc1ccc2c(c1)CCN2C(=O)c1ccccc1 returned Cruzain inh Det -3% and Cruzain noTriton 20µM*.
O=C(Cn1c(=O)n(Cc2ccc(C(=O)NCc3ccc4c(c3)OCO4)cc2)c(=O)c2ccccc21)Nc1cccc(Cl)c1 was read as Cruzain inh Det -1% and Cruzain noTriton 4µM*.
`Cc1ccccc1NC(=O)COC(=O)CNC(=O)c1sc2ccccc2c1Cl` gave Cruzain inh Det 7.9µM*, Cruzain noTriton 3.2µM* and NS1 function inh -6%.
Screening CCOc1ccc(NC(=O)c2c(C)nn(-c3ccc(F)cc3)c2-n2cccc2)cc1 returned Cruzain inh Det -1% and Cruzain noTriton -22%.
`COc1cc(O)c2c(=O)cc(-c3ccc(OC)c(-c4c(O)cc(O)c5c(=O)cc(-c6ccc(O)cc6)oc45)c3)oc2c1` gave Cruzain inh Det -12% and Cruzain noTriton inconclusive.
`COc1cccc(N2CCN(Cc3cc(=O)oc4cc(C)ccc34)CC2)c1` gave Cruzain inh Det -4% and Cruzain noTriton 0%.
`C=Cc1ccc(Cn2c(=O)n(-c3cccc(C)c3)c(=O)c3c2c2cc(C)ccc2n3C)cc1` gave Cruzain inh Det -18% and Cruzain noTriton 25µM*.
CCCOC(=O)c1c(NC(=O)C2c3ccccc3Oc3ccccc32)sc2c1CCC(C)C2 (stereo not given) was read as Cruzain inh Det -2% and Cruzain noTriton 20µM*.
For CN1CCc2ccccc2[C@@H]1Cc1ccccc1NC(=O)c1sc2ccccc2c1Cl the results were Cruzain inh Det -6%, Cruzain noTriton -6% and NS1 function inh 8%.
For CCn1c(O)c(/C=C2\C=NN=C2c2ccc(C)cc2)sc1=S the results were Cruzain inh Det -5%, Cruzain noTriton 13µM* and NS1 function inh 14%.
Cc1nc(NC(=O)/C=C/c2ccccc2)sc1C(=O)Nc1ccc(Cl)cc1 was read as Cruzain inh Det 6%, Cruzain noTriton 1% and NS1 function inh 5%.
Screening O=C1c2cccc3cccc(c23)C(=O)N1c1nccs1 returned Cruzain inh Det -4%, Cruzain noTriton 6% and NS1 function inh 6%.
COCCOC(=O)C1=C(C)NC(C)=C(C(=O)OC(C)C)[C@H]1c1cccc([N+](=O)[O-])c1 was read as Cruzain inh Det -5% and Cruzain noTriton 23%.
`CC1(OC(=O)c2cnc3ccccc3n2)C(=O)C=C2C=C(c3ccsc3)OC=C2C1=O` (stereo not given) gave Cruzain inh Det 5% and Cruzain noTriton -2%.
CCC(C)c1ccc2oc(-c3ccc(NC(=O)c4ncn[nH]4)cc3)nc2c1 (stereo not given) was read as Cruzain inh Det -10%, Cruzain noTriton 4µM* and NS1 function inh -7%.
`CC(=O)Nc1ccc(S(=O)(=O)NCc2ccc3c(c2)cc(C)n3C)cc1` gave Cruzain inh Det 0%, Cruzain noTriton -6% and NS1 function inh 11%.
